From PubChem BioAssay (Tox21) come the findings set out here.

Experiment [1] is described as follows: qHTS RealTime-Glo MT Cell Viability Assay in HEK293 cells - 0 hour (AID 1224880). Note: top concentration of the series differs between compounds; nearly all actives have a fitted effect of over 45% in size. Summed up: (§1)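 Real-time viability in HEK293: signal arises when living cells convert a prosubstrate for NanoLuc in the medium, so luminescence tracks viable cell number. Compound (23 nL, DMSO) added 5 h post-seeding; kinetic reads at 0–40 h, 37 C.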
(Quantitative high-throughput screening tests each substance at several concentrations.)

Experiment [2] is described as follows: A CellTox Green Cytotoxicity Assay to monitor cytotoxicity in HEK293 cells - 32 hour (AID 1224881). Note: nearly all actives have a fitted effect of over 40% in size. Note: potency is the fitted concentration of half-maximal effect. The method, boiled down:
(§2)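 Cells (HEK293, 600/well) and dye reagent are dispensed together. After 5 h at 37 C, 23 nL compound is pinned in. Plates stay at 37 C for 40 h with fluorescence read at 0h, 8h, 16h, 24h, 32h and 40h.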

A short description of experiment [3]: A CellTox Green Cytotoxicity Assay to monitor cytotoxicity in HepG2 cells - 0 hour (AID 1224882). Note: nearly all actives have a fitted effect of over 35% in size. The method, boiled down: (§3)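 Cells and non-lytic dye reagent are dispensed together (600 HepG2 cells/well) and incubated 5 h before DMSO compound transfer. Kinetic fluorescence is then recorded in the same wells during 40 h at 37 C.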
Experiment [4] can be described thus: A CellTox Green Cytotoxicity Assay to monitor cytotoxicity in HepG2 cells - 32 hour (AID 1224883). Note: nearly all actives have a fitted effect of over 50% in size. Summed up:
as §3

Experiment [5] in a line: A CellTox Green Cytotoxicity Assay to monitor cytotoxicity in HEK293 cells - 8 hour (AID 1224884). Note: nearly all actives have a fitted effect of over 35% in size. The method, boiled down:
as §2

Experiment [6] in a line: qHTS RealTime-Glo MT Cell Viability Assay in HEK293 cells - 24 hour (AID 1224886). For activity change, negative = cytotoxicity: top concentration of the series differs between compounds. Note: nearly all actives have a fitted effect of over 50% in size. Note: potency is the fitted concentration of half-maximal effect. Summed up:
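Quantitative high-throughput screen of the Tox21 10K library in HEK293: cells and RealTime-Glo reagents plated together, compound added at 5 h, luminescence monitored through 40 h at 37 C.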

Experiment [7] can be described thus: A CellTox Green Cytotoxicity Assay to monitor cytotoxicity in HEK293 cells - 16 hour (AID 1224888). Note: nearly all actives have a fitted effect of over 35% in size. Summed up: as §2
Experiment [8] can be described thus: qHTS RealTime-Glo MT Cell Viability Assay in HepG2 cells - 0 hour (AID 1224889). Note: nearly all actives have a fitted effect of over 50% in size. The method, boiled down:
(§4)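 Compound treatment began 5 h after plating HepG2 cells (600/well) with NanoLuc luciferase and prosubstrate. Plates stayed at 37 C for 40 h; luminescence was captured at six time points, 0 h through 40 h.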

A short description of experiment [9]: qHTS RealTime-Glo MT Cell Viability Assay in HepG2 cells - 16 hour (AID 1224885). Note: nearly all actives have a fitted effect of over 50% in size. Summed up:
as §4

The nature of experiment [10]: qHTS RealTime-Glo MT Cell Viability Assay in HEK293 cells - 8 hour (AID 1224887). For activity change, negative = cytotoxicity: top concentration of the series differs between compounds. Note: nearly all actives have a fitted effect of over 50% in size. Note: potency is the fitted concentration of half-maximal effect. The method, boiled down: as §1

Structures are written as SMILES. Unmarked numbers belong to inactive results. Results filed as inconclusive are left out. Active and inactive are the calls of the source. Calls come from the whole dose curve; as a rule, active = well fitted curve in the direction sought with a large enough effect in the repeat runs; inconclusive = weak or mixed curves; inactive = no such curve, though single readings can be large; an effect the other way counts as inactive or inconclusive.
% is set by controls: 0 for no effect and ±100 for the full control effect.

For `CCOC(=O)C(C)Oc1ccc(Oc2nc3ccc(Cl)cc3o2)cc1` (configuration not stated), the Potency result in experiment [1], in experiment [2], in experiment [3], in experiment [4], in experiment [5] and in experiment [7] was “inactive” throughout. In addition, the Potency result in [8] is “inactive”. The Potency in [6] was 24.5 µM (active).
Turning to `CCC(C)(C)C1CCC(O)CC1` (configuration not stated), the Potency entry in experiment [1], in experiment [2], in experiment [3], in experiment [5], in [9] and in [6] was “inactive” each time. The Potency entry in experiment [10], in experiment [7] and in experiment [8] was “inactive” in each case.
Turning to `CC(=O)[C@H]1CC[C@H]2[C@@H]3C=CC4=CC(=O)CC[C@@]4(C)[C@@H]3CC[C@]12C`, the Potency result in experiment [1], in experiment [2], in experiment [3], in [4], in experiment [5] and in experiment [9] was “inactive” each time. Further, the Potency entry in [10], in experiment [7] and in experiment [8] was “inactive” in each case.
`Cc1ccc(S(=O)(=O)NC2CCCCC2)cc1`: the Potency result in experiment [1], in [2], in experiment [3], in experiment [4], in experiment [5] and in experiment [9] was “inactive” in each case. Further, the Potency entry in [10], in [7] and in [8] was “inactive” each time.
For the compound `Cc1ccc(Nc2nccc(N(C)c3ccc4c(C)n(C)nc4c3)n2)cc1S(N)(=O)=O`, the Potency result in experiment [1], in experiment [2], in experiment [3], in [5], in experiment [9] and in [7] was “inactive” each time. The Potency result in experiment [8] is “inactive”. Moreover, the Potency in experiment [6] was 1.51 µM (active); in experiment [10], 2.13 µM (active).
On to `COc1ccc([C@@H]2Sc3ccccc3NC(=O)[C@@H]2O)cc1`, for which the Potency entry in experiment [1], in experiment [2], in [3], in experiment [5], in experiment [9] and in experiment [6] was “inactive” throughout. Further, the Potency result in [10], in experiment [7] and in experiment [8] was “inactive” in each case.
As to `CCCCC(CC)C(=O)OCCOCCOCCOCCOC(=O)C(CC)CCCC` (configuration not stated), the Potency entry in experiment [1], in experiment [2], in [3], in experiment [4], in [5] and in [9] was “inactive” throughout. Besides, the Potency result in experiment [7] and in [8] was “inactive” each time.
In the case of `CC(C)C(OC(=O)c1ccccc1)C(C)(C)COC(=O)c1ccccc1` (configuration not stated), the Potency entry in [1], in experiment [2], in [3], in experiment [4], in experiment [9] and in experiment [7] was “inactive” throughout. Also, the Potency result in [8] was “inactive”.
With `CNC(=O)N(c1ccccc1)c1ccccc1`, the Potency entry in [1], in experiment [2], in [3], in [5], in [9] and in [6] was “inactive” in each case. Besides, the Potency result in [10], in experiment [7] and in [8] was “inactive” throughout.
As for `CCOc1cc(N)c(Cl)cc1C(=O)NCC1CN(Cc2ccc(F)cc2)CCO1` (configuration not stated), the Potency result in experiment [1], in [2], in [3], in [4], in experiment [5] and in [7] was “inactive” throughout. The Potency in [6] is 15.1 µM (active); in experiment [10], 19 µM (active).
On to `Cc1cc(C(=C2C=CC(=Nc3ccc(S(=O)(=O)O)cc3S(=O)(=O)O)C=C2)c2ccc(Nc3ccc(S(=O)(=O)O)cc3)cc2)ccc1N`, for which the Potency entry in experiment [1], in experiment [2], in experiment [3], in experiment [5], in [9] and in [6] was “inactive” each time. Besides, the Potency result in experiment [10] and in experiment [7] was “inactive” each time.
`CC(C)(C)CC(C)(C)c1ccc(OCCO)cc1`: the Potency result in experiment [1], in experiment [3], in experiment [4] and in experiment [9] was “inactive” in each case. The Potency in experiment [2] was 54.6 µM (active); in experiment [6] it was 5.46 µM (active); in [10], 7.72 µM (active).
For `CC1CC(=O)NN=C1c1ccc(NCC(C)(C)NCC(O)COc2cc(Cl)ccc2C#N)cc1` (configuration not stated), the Potency result in experiment [1], in [2], in [3], in experiment [4], in experiment [5] and in experiment [9] was “inactive” in each case. Moreover, the Potency entry in [10] and in [7] was “inactive” in each case.
For `O=[N+]([O-])c1cccc(S(=O)(=O)NCCNS(=O)(=O)c2cccc([N+](=O)[O-])c2)c1`, the Potency entry in experiment [1], in experiment [2], in [3], in experiment [5], in experiment [9] and in experiment [6] was “inactive” throughout. For the same compound, the Potency result in experiment [10], in [7] and in experiment [8] was “inactive” each time.
Consider `Cc1cc(S(=O)(=O)O)ccc1N=Nc1c(O)ccc2ccccc12`, for which the Potency entry in experiment [1], in experiment [2], in experiment [3], in [4], in experiment [5] and in experiment [6] was “inactive” each time. The Potency entry in experiment [10] and in experiment [7] was “inactive” throughout.
As for `CCC(C(=O)OCCN(CC)CC)c1ccccc1` (configuration not stated), the Potency entry in [1], in experiment [2], in experiment [3], in experiment [4], in experiment [5] and in [9] was “inactive” in each case. Also, the Potency result in [6], in experiment [7] and in experiment [8] was “inactive” throughout.
For `COc1ccccc1N=Nc1c(S(=O)(=O)O)cc2cc(S(=O)(=O)O)cc(NC(C)=O)c2c1O`, the Potency result in experiment [1], in experiment [2], in experiment [3], in [4], in experiment [9] and in [6] was “inactive” in each case. For the same compound, the Potency result in experiment [10] and in experiment [7] was “inactive” each time.
On to `CCCC(=O)O[C@]1(C(=O)COC(=O)CC)CC[C@H]2[C@@H]3CCC4=CC(=O)CC[C@]4(C)[C@H]3[C@@H](O)C[C@@]21C`, for which the activity change, negative = cytotoxicity in [1] was 0.536% [at 15.8 µM]; in [6], 2.56% [at 15.8 µM]; in experiment [10], 0.511% [at 15.8 µM]; in [8], -13.7% [at 15.8 µM]. For the same compound, the results for the cytotoxicity increase in [2] and in experiment [5] were -18.3% [at 15.8 µM] and -4.08% [at 15.8 µM], respectively. The cytotoxicity in experiment [3] is -8.79% [at 15.8 µM]. Moreover, in experiment [9], the activity change, negative = cytotoxic was 1.6% [at 15.8 µM]. Besides, the activity change in experiment [7] is -13.4% [at 15.8 µM, stronger effect = higher value].
For the compound `O=c1[nH]c2ccc(S(=O)CCN3CCC(Cc4ccc(F)cc4)CC3)cc2o1` (configuration not stated), the Potency entry in [1], in [2], in experiment [4], in [5], in experiment [9] and in experiment [7] was “inactive” in each case.
